Values of other authors as cited in PubChem BioAssay AID977608.
The campaign covered roughly 4,300 compounds. About 4,300 (100%) were called active. Cut-off not given; nearly all actives show IC50 up to about 1400 µM. The set was probably picked from earlier hits. The list shows a part of the results. Positions of bridges follow the written chain, without caps; N, C: chain ends. Bridge positions count the residues as written; N and C are the ends. Non-standard residues stand in square brackets, D forms with d. Square brackets hold non-standard residues; d marks the D form. Residues, ends and D or L forms follow the SMILES beside them. Peptide text beside a SMILES is read from it. *: point of attachment. Phe(3,5-F2) = N[C@@H](Cc1cc(F)cc(F)c1)C(=O)O; Orn(CH(NH2)2) = NC(N)NCCC[C@H](N)C(=O)O; Pip(4S-Me) = C[C@H]1CCN[C@H](C(=O)O)C1; β3hR = N=C(N)NCCC[C@H](N)CC(=O)O; β3hE = N[C@@H](CCC(=O)O)CC(=O)O; β3hQ = NC(=O)CC[C@H](N)CC(=O)O; X1 = CC[C@H](C)C/C=C/C(=O)*; β3hD = NC(CC(=O)O)CC(=O)O; β3hA = C[C@H](N)CC(=O)O

Experiment: protein-ligand inhibition affinities from structures – PDB-derived complexes (AID 977608)

In the case of H-FLNKDLEVDGHFVTM-OH, the IC50 (literature IC50, protein: HLA class I histocompatibility antigen, A-2 alpha chain HLA-A*0201, PDB entry 4u6y) is listed as 0.083 µM (active).

For H-MHRVSAALEEANKVFL-OH, the IC50 (literature IC50, protein: Maltose ABC transporter periplasmic protein, Nuclear receptor subfamily 0 group B member 2 chimeric construct MBP-SHP, PDB entry 4nuf) is listed as 5 µM (active).

In the case of H-GSDARFLRGYHLYA-OH, the IC50 (literature IC50, protein: HLA class II histocompatibility antigen, DR alpha chain, PDB entry 4ov5) is listed as 0.0369 µM (active).

For `O=C(Nc1ccccc1N1CCNCC1)c1csc(-n2ncc3ccccc32)n1`, the IC50 (literature IC50, protein: Serine/threonine-protein kinase Chk1, PDB entry 4hyi) is given as 0.003 µM (active).

In the case of `CN1C(=O)N[C@H](Cc2c[nH]c3c(Cl)cccc23)C1=O`, the IC50 (literature IC50, protein: Receptor-interacting serine/threonine-protein kinase 1 (C34A, C127A, C233A, C240A mutation), PDB entry 4ith) is listed as 0.317 µM (active).

In the case of `CO[C@H]1CCO[C@@]2(C)Oc3c(C)c(=O)c4c(O)c(c5oc6cccc(OCCCCN7CCN(CCn8ccnc8)CC7)c6nc5c4c3C2=O)NC(=O)[C@H](C)CCC[C@H](C)[C@H](O)[C@@H](C)[C@@H](O)[C@@H](C)[C@H](OC(C)=O)[C@@H]1C`, the IC50 (literature IC50, protein: DNA-directed RNA polymerase subunit alpha, PDB entry 4kn7) is given as 0.024 µM (active).

In the case of `CCN(CC)CCOc1cccc2oc3c4c(O)c5c(=O)c(C)c6c(c5c3nc12)C(=O)[C@@](C)(OCC[C@H](OC)[C@@H](C)[C@@H](OC(C)=O)[C@H](C)[C@H](O)[C@H](C)[C@@H](O)[C@@H](C)CCC[C@@H](C)C(=O)N4)O6`, the IC50 (literature IC50, protein: DNA-directed RNA polymerase subunit alpha, PDB entry 4kn4) is given as 0.057 µM (active).

In the case of `CC[C@H](C)[C@H](NC(=O)[C@H](C)N)C(=O)N[C@H](C)C(=O)N[C@@H](C)C(=O)N[C@@H](CCC(N)=O)CC(=O)N[C@@H](CC(C)C)C(=O)N[C@@H](CCCN=C(N)N)C(=O)N[C@@H](CCCN=C(N)N)CC(=O)N[C@@H](CCSC)C(=O)N[C@@H](C)C(=O)N[C@@H](CC(=O)O)C(=O)N[C@@H](CC(=O)O)CC(=O)N[C@@H](CC(C)C)C(=O)N[C@@H](CC(N)=O)C(=O)N[C@@H](C)CC(=O)N[C@@H](CCC(N)=O)C(=O)N[C@@H](Cc1ccc(O)cc1)C(=O)N[C@@H](CCC(=O)O)C(N)=O`, the IC50 (literature IC50, protein: fusion protein of mouse and human Mcl-1, PDB entry 4bpj) is given as 1 µM (active).

For `CC[C@H](C)[C@H](NC(=O)C[C@H](CCC(=O)O)NC(=O)[C@H](CCC(=O)O)NC(=O)[C@H](C)N)C(=O)NCC(=O)N[C@@H](C)C(=O)N[C@@H](CCC(N)=O)CC(=O)N[C@@H](CC(C)C)C(=O)N[C@@H](CCCN=C(N)N)C(=O)N[C@@H](CCCN=C(N)N)CC(=O)N[C@@H](CCSC)C(=O)N[C@@H](C)C(=O)N[C@@H](CC(=O)O)C(=O)N[C@@H](CC(=O)O)CC(=O)N[C@@H](CC(C)C)C(=O)N[C@@H](CC(N)=O)C(=O)N[C@@H](C)CC(=O)N[C@@H](CCC(N)=O)C(=O)N[C@@H](Cc1ccc(O)cc1)C(=O)O` (H-AE[β3hE]IGA[β3hQ]LR[β3hR]MAD[β3hD]LN[β3hA]QY-OH), the IC50 (literature IC50, protein: fusion protein of mouse and human Mcl-1, PDB entry 4bpi) is listed as 0.67 µM (active).

In the case of `Nc1ncc2c(n1)-c1c([nH]c3ccc(Br)cc13)CCC2`, the IC50 (literature IC50, protein: Mitogen-activated protein kinase kinase kinase 14, PDB entry 4idt) is given as 0.1 µM (active).

In the case of `N#CNC(=NCCCCCCOc1ccc(Cl)cc1)Nc1ccncc1`, the IC50 (literature IC50, protein: Human Nicotinamide Phosphoribosyltransferase, PDB entry 4o12) is listed as 0.002 µM (active).

For `CCOc1ccc(C(=O)Nc2ccc(F)c([C@@]3(C)NC(N)OCC3(F)F)c2)nc1` (some centres not stated), the IC50 (literature IC50, protein: BETA-SECRETASE 2, PDB entry 3zlq) is given as 0.904 µM (active) and the IC50 (literature IC50, protein: Beta-secretase 1, PDB entry 4j0t) is given as 0.184 µM (active).

For `CCOP(=O)(COc1ccc(CCc2cnc3c(c2)C(=O)N(C)c2cccnc2N3CC)cc1)OCC`, the IC50 (literature IC50, protein: Reverse transcriptase, PDB entry 4i7f) is given as 0.1 µM (active).

In the case of `O=C(COc1ccccc1[P+](O)(O)O)Nc1cccc(Cl)c1Cl`, the IC50 (literature IC50, protein: 14-3-3 protein sigma, PDB entry 4dhu) is listed as 5 µM (active).

For `O=C(COc1ccccc1[P+](O)(O)O)Nc1ccccc1C(F)(F)F`, the IC50 (literature IC50, protein: 14-3-3 protein sigma, PDB entry 3t0l) is given as 30 µM (active).

For `O=C(COc1ccccc1[P+](O)(O)O)Nc1ccccc1Cl`, the IC50 (literature IC50, protein: 14-3-3 protein sigma, PDB entry 4dhr) is listed as 27 µM (active).

For `O=C(COc1ccccc1[P+](O)(O)O)Nc1cc(C(F)(F)F)ccc1Cl`, the IC50 (literature IC50, protein: 14-3-3 protein sigma, PDB entry 4dhp) is given as 36 µM (active).

For `N#Cc1c(F)cc(O)cc1SCCS(O)(O)O`, the IC50 (literature IC50, protein: M-phase inducer phosphatase 2 CDC25B, PDB entry 4wh9) is given as 1000 µM (active).

In the case of `COc1cc2cc(c1)NC(=O)/C(C)=C/CC[C@H](OC(N)=O)[C@@H](OC(N)=O)/C(C)=C/[C@H](C)[C@@H](OC)[C@@H](OC)COC2`, the IC50 (literature IC50, protein: Heat shock protein HSP 90-alpha, PDB entry 4jql) is listed as 1 µM (active).

For `CC[C@H](C)[C@@H]1NC(=O)[C@H](CC(=O)O)NC(=O)[C@@H](NC(=O)[C@H](CCC(=O)O)NC(=O)[C@H](CC(N)=O)NC(=O)CNC(=O)CN)CSSC[C@@H](C(=O)N[C@@H](Cc2ccccc2)C(=O)N[C@@H](CCC(=O)O)C(=O)N[C@@H](CCCNC(N)N)C(=O)N[C@@H](CC(C)C)C(=O)O)NC(=O)[C@H](CCC(=O)O)NC(=O)[C@H](Cc2c[nH]c3ccccc23)NC(=O)[C@H](CCC(=O)O)NC(=O)[C@H](Cc2c[nH]c3ccccc23)NC(=O)[C@H](CCSC)NC(=O)[C@H](CCCNC(N)N)NC(=O)[C@H](C)NC1=O` (H-GGNECDIA[Orn(CH(NH2)2)]MWEWECFE[Orn(CH(NH2)2)]L-OH; disulfide 5-15), the IC50 (literature IC50, protein: Vascular endothelial growth factor(VEGF), PDB entry 1kat) is listed as 1 µM (active).

For `CSCC[C@H](NC(=O)[C@@H]1CSSC[C@H](NC(=O)[C@H](CC(N)=O)NC(=O)[C@@H](N)CCCNC(N)N)C(=O)N[C@@H](Cc2ccccc2)C(=O)N[C@@H](CCC(=O)O)C(=O)N[C@@H](CO)C(=O)N[C@@H](C(C)C)C(=O)N[C@@H](C)C(=O)N[C@@H](C)C(=O)N[C@@H](CC(C)C)C(=O)N[C@@H](CCCNC(N)N)C(=O)N[C@@H](CCCNC(N)N)C(=O)N1)C(=O)N[C@@H](Cc1ccc(O)cc1)C(=O)NCC(=O)O` (H-[Orn(CH(NH2)2)]NCFESVAAL[Orn(CH(NH2)2)][Orn(CH(NH2)2)]CMYG-OH; disulfide 3-13), the IC50 (literature IC50, protein: Insulin-like growth factor IB(IGF-I), PDB entry 1pmx) is given as 7.2 µM (active).

For `CC[C@@H]1C(=O)N(C)c2cnc(-n3ccnc3-c3ccccc3)nc2N1C1CC=CC1`, the IC50 (literature IC50, protein: Serine/threonine-protein kinase PLK2 (C83S, V87T, A119S, A216S, C259A, C291S, L335T mutation), PDB entry 4i6f) is listed as 0.005 µM (active).

For `CC[C@@H]1C(=O)N(C)c2cnc(-n3ccnc3-c3cscn3)nc2N1C1CCCC1`, the IC50 (literature IC50, protein: Serine/threonine-protein kinase PLK2 (C83S, V87T, A119S, A216S, C259A, C291S, L335T mutation), PDB entry 4i6h) is given as 0.005 µM (active).

For `CC[C@H](C)C/C=C/C(=O)N[C@@H](Cc1cc(F)cc(F)c1)C(=O)N[C@@H]1C(=O)N2CCC[C@H]2C(=O)N2CC[C@H](C)C[C@H]2C(=O)N[C@@H](C)C(=O)N2CCC[C@H]2C(=O)O[C@@H]1C` (X1-[Phe(3,5-F2)]TP[Pip(4S-Me)]AP; ester 2-C), the IC50 (literature IC50, protein: ATP-dependent Clp protease proteolytic subunit 1 ClpP1, PDB entry 4u0g) is listed as 5.1 µM (active).

For `Oc1ccc(-n2ccnc2)cc1`, the IC50 (literature IC50, protein: Polymerase PA, PDB entry 4m5r) is given as 1000 µM (active).

For `c1cc2nc(N[C@H]3CCCNC3)c3cc[nH]c3n2n1`, the IC50 (literature IC50, protein: MAP kinase-activated protein kinase 2, PDB entry 3wi6) is listed as 4.7 µM (active).

In the case of `O=C(O)c1ccc2occc2c1`, the IC50 (literature IC50, protein: Dengue virus 3 non-structural protein 5, PDB entry 4ctj) is listed as 3120 µM (active).

For `N[C@@H](CCNC(=O)N1CCn2c(ccc2C(F)(F)F)C1)Cc1cc(F)c(F)cc1F`, the IC50 (literature IC50, protein: Dipeptidyl peptidase 4, DPP4, PDB entry 4j3j) is given as 0.031 µM (active).

For `COc1ccc(Cl)cc1NCC(=O)NC1CCC(n2c(=O)[nH]c3ccccc32)CC1` (configuration not stated), the IC50 (literature IC50, protein: Tankyrase-1, PDB entry 4k4e) is listed as 0.024 µM (active).

For `COc1nc2c(cc1-c1c(C)noc1C)ncc1[nH]c(=O)n(-c3ccccc3OC(F)(F)F)c12`, the IC50 (literature IC50, protein: BROMODOMAIN-CONTAINING PROTEIN 4, PDB entry 4bw4) is listed as 0.63 µM (active).

For `C/C(=N\O)c1ccc(O)cc1O`, the IC50 (literature IC50, protein: SERINE/THREONINE-PROTEIN KINASE CHK2, PDB entry 4bdb) is listed as 85.6 µM (active).
